According to the supplement of paper PMC13380429:
A number with no mark means an inactive call.

System: Vero E6 infected with SARS-CoV-2
Test: inhibition of SARS-CoV-2 cytopathic effect; higher = more antiviral protection, active = above 15
Settings: 48 h

NCCCNCCCCNCCCN [spermine]
inhibition of SARS-CoV-2 cytopathic effect (1 nM): 1.74%
inhibition of SARS-CoV-2 cytopathic effect (8.33 nM): -5.72%
inhibition of SARS-CoV-2 cytopathic effect (100 nM): -0.71%
inhibition of SARS-CoV-2 cytopathic effect (833.33 nM): -2%
inhibition of SARS-CoV-2 cytopathic effect (10000 nM): 2.37%

OC(c1cc(C(F)(F)F)nc2c(C(F)(F)F)cccc12)C1CCCCN1 (stereo not given) [mefloquine]
inhibition of SARS-CoV-2 cytopathic effect (1 nM): -1.64%
inhibition of SARS-CoV-2 cytopathic effect (8.33 nM): 0.59%
inhibition of SARS-CoV-2 cytopathic effect (100 nM): -0.03%
inhibition of SARS-CoV-2 cytopathic effect (833.33 nM): -3.31%
inhibition of SARS-CoV-2 cytopathic effect (10000 nM): 73.3% (active)

Cc1cc(O)ccc1Cl [chlorocresol]
inhibition of SARS-CoV-2 cytopathic effect (1 nM): -0.46%
inhibition of SARS-CoV-2 cytopathic effect (8.33 nM): 2.29%
inhibition of SARS-CoV-2 cytopathic effect (100 nM): 1.47%
inhibition of SARS-CoV-2 cytopathic effect (833.33 nM): 1.63%
inhibition of SARS-CoV-2 cytopathic effect (10000 nM): 1.88%

CCC[C@@H]1CC(=O)N([C@@H](CC)C(N)=O)C1 [Brivaracetam]
inhibition of SARS-CoV-2 cytopathic effect (1 nM): -0.93%
inhibition of SARS-CoV-2 cytopathic effect (8.33 nM): -1.72%
inhibition of SARS-CoV-2 cytopathic effect (100 nM): -2.91%
inhibition of SARS-CoV-2 cytopathic effect (833.33 nM): -2.52%
inhibition of SARS-CoV-2 cytopathic effect (10000 nM): 1.45%

CCC1(C2=NCCN2)Cc2ccccc2O1 (stereo not given) [efaroxan]
inhibition of SARS-CoV-2 cytopathic effect (1 nM): -0.76%
inhibition of SARS-CoV-2 cytopathic effect (8.33 nM): -1.17%
inhibition of SARS-CoV-2 cytopathic effect (100 nM): -0.66%
inhibition of SARS-CoV-2 cytopathic effect (833.33 nM): -2.93%
inhibition of SARS-CoV-2 cytopathic effect (10000 nM): -3.79%

CS(=O)(=O)c1ccc(Oc2cc(F)cc(C#N)c2)c2c1[C@H](O)C(F)(F)C2
inhibition of SARS-CoV-2 cytopathic effect (1 nM): 0.26%
inhibition of SARS-CoV-2 cytopathic effect (8.33 nM): 2.61%
inhibition of SARS-CoV-2 cytopathic effect (100 nM): 0.38%
inhibition of SARS-CoV-2 cytopathic effect (833.33 nM): -1.3%
inhibition of SARS-CoV-2 cytopathic effect (10000 nM): 0.01%

CC1(C)C[C@@H]1C(=O)N/C(=C\CCCCSC[C@H](N)C(=O)O)C(=O)O [Cilastatin Sodium]
inhibition of SARS-CoV-2 cytopathic effect (1 nM): 1.3%
inhibition of SARS-CoV-2 cytopathic effect (8.33 nM): 3.44%
inhibition of SARS-CoV-2 cytopathic effect (100 nM): -0.05%
inhibition of SARS-CoV-2 cytopathic effect (833.33 nM): -0.19%
inhibition of SARS-CoV-2 cytopathic effect (10000 nM): -0.52%

C=C[C@@H]1C[C@]1(NC(=O)[C@@H]1C[C@@H]2CN1C(=O)[C@H](C(C)(C)C)NC(=O)O[C@@H]1C[C@H]1CCCCCc1nc3ccc(OC)cc3nc1O2)C(=O)NS(=O)(=O)C1CC1 [grazoprevir]
inhibition of SARS-CoV-2 cytopathic effect (1 nM): -0.59%
inhibition of SARS-CoV-2 cytopathic effect (8.33 nM): -3.18%
inhibition of SARS-CoV-2 cytopathic effect (100 nM): -2.52%
inhibition of SARS-CoV-2 cytopathic effect (833.33 nM): 1.78%
inhibition of SARS-CoV-2 cytopathic effect (10000 nM): 1.23%

Cc1nc2sccn2c(=O)c1CCN1CCC(=C(c2ccccc2)c2ccc(F)cc2)CC1
inhibition of SARS-CoV-2 cytopathic effect (1 nM): 1.18%
inhibition of SARS-CoV-2 cytopathic effect (8.33 nM): -2.89%
inhibition of SARS-CoV-2 cytopathic effect (100 nM): 0.46%
inhibition of SARS-CoV-2 cytopathic effect (833.33 nM): 2.57%
inhibition of SARS-CoV-2 cytopathic effect (10000 nM): 1.02%

O=C[C@H](F)[C@@H](O)[C@@H](O)[C@H](O)CO [2-fluoro-2-deoxy-D-galactose]
inhibition of SARS-CoV-2 cytopathic effect (1 nM): 1.5%
inhibition of SARS-CoV-2 cytopathic effect (8.33 nM): 1.13%
inhibition of SARS-CoV-2 cytopathic effect (100 nM): 1.44%
inhibition of SARS-CoV-2 cytopathic effect (833.33 nM): 1.15%
inhibition of SARS-CoV-2 cytopathic effect (10000 nM): 0.92%

CCCC[C@@H](NC(=O)[C@@H](Cc1cn(C(=O)OC)c2ccccc12)NC(=O)[C@H](CC(C)(C)C)NC(=O)N1[C@H](C)CCC[C@@H]1C)C(=O)O
inhibition of SARS-CoV-2 cytopathic effect (1 nM): 1.03%
inhibition of SARS-CoV-2 cytopathic effect (8.33 nM): 2.89%
inhibition of SARS-CoV-2 cytopathic effect (100 nM): 1.32%
inhibition of SARS-CoV-2 cytopathic effect (833.33 nM): -1.6%
inhibition of SARS-CoV-2 cytopathic effect (10000 nM): 1.29%

C=C[C@H]1CN2CC[C@H]1C[C@H]2[C@H](O)c1ccnc2ccccc12 [cinchonidine]
inhibition of SARS-CoV-2 cytopathic effect (1 nM): -0.165%
inhibition of SARS-CoV-2 cytopathic effect (8.33 nM): 2.44%
inhibition of SARS-CoV-2 cytopathic effect (100 nM): 2.67%
inhibition of SARS-CoV-2 cytopathic effect (833.33 nM): 3.6%
inhibition of SARS-CoV-2 cytopathic effect (10000 nM): 2.49%

c1ccc(CN2CCC3(CCc4ccccc43)CC2)cc1
inhibition of SARS-CoV-2 cytopathic effect (1 nM): -1.07%
inhibition of SARS-CoV-2 cytopathic effect (8.33 nM): -1.48%
inhibition of SARS-CoV-2 cytopathic effect (100 nM): 0.06%
inhibition of SARS-CoV-2 cytopathic effect (833.33 nM): 1.63%
inhibition of SARS-CoV-2 cytopathic effect (10000 nM): 0.48%

CO[C@H]1/C=C/O[C@@]2(C)Oc3c(C)c(O)c4c(O)c(cc(O)c4c3C2=O)NC(=O)/C(C)=C\C=C\[C@H](C)[C@H](O)[C@@H](C)[C@@H](O)[C@@H](C)[C@H](OC(C)=O)[C@@H]1C [rifamycin-sv]
inhibition of SARS-CoV-2 cytopathic effect (1 nM): 0.74%
inhibition of SARS-CoV-2 cytopathic effect (8.33 nM): 1.12%
inhibition of SARS-CoV-2 cytopathic effect (100 nM): 3.4%
inhibition of SARS-CoV-2 cytopathic effect (833.33 nM): 4.53%
inhibition of SARS-CoV-2 cytopathic effect (10000 nM): 2.73%

CN(C)c1cccc(Oc2cnc(Nc3cccc(O)c3)nc2)c1
inhibition of SARS-CoV-2 cytopathic effect (1 nM): -2.69%
inhibition of SARS-CoV-2 cytopathic effect (8.33 nM): 0.57%
inhibition of SARS-CoV-2 cytopathic effect (100 nM): -1.76%
inhibition of SARS-CoV-2 cytopathic effect (833.33 nM): 2.09%
inhibition of SARS-CoV-2 cytopathic effect (10000 nM): -3.69%

CC(CN(C)C)C(C)(O)Cc1ccc(Cl)cc1 (stereo not given) [clobutinol]
inhibition of SARS-CoV-2 cytopathic effect (1 nM): -0.23%
inhibition of SARS-CoV-2 cytopathic effect (8.33 nM): 2.65%
inhibition of SARS-CoV-2 cytopathic effect (100 nM): 1.61%
inhibition of SARS-CoV-2 cytopathic effect (833.33 nM): -3.1%
inhibition of SARS-CoV-2 cytopathic effect (10000 nM): -0.69%

N#CN1CCCC1 [pyrrolidine-1-carbonitrile]
inhibition of SARS-CoV-2 cytopathic effect (1 nM): 3.76%
inhibition of SARS-CoV-2 cytopathic effect (8.33 nM): 2.93%
inhibition of SARS-CoV-2 cytopathic effect (100 nM): -2%
inhibition of SARS-CoV-2 cytopathic effect (833.33 nM): 1.38%
inhibition of SARS-CoV-2 cytopathic effect (10000 nM): 2.45%

CN1CCC(NC(=O)c2cc(-c3c(O)cc(O)cc3Oc3ccc([N+](=O)[O-])cc3)on2)CC1
inhibition of SARS-CoV-2 cytopathic effect (1 nM): 0.32%
inhibition of SARS-CoV-2 cytopathic effect (8.33 nM): 0.21%
inhibition of SARS-CoV-2 cytopathic effect (100 nM): 3.95%
inhibition of SARS-CoV-2 cytopathic effect (833.33 nM): -1.5%
inhibition of SARS-CoV-2 cytopathic effect (10000 nM): -5.98%
